Source: the supplement of paper PMC10849652
About 7,900 targets were measured; listed, in parts, are those with a hit and a random draw of the rest. About 0.6% of all pairs of compound and target were hits. A number with no mark means an inactive call.

Experiments:
Assay in all cases: log2 fold change, soluble protein after heating vs DMSO (PISA); higher = thermal stabilisation; K562 cells, 10 uM, 30 min; active = over 0.2 and 3.5 SD of the protein, either way, in both replicates (recomputed)
bafetinib = compound: Cc1ccc(NC(=O)c2ccc(CN3CC[C@H](N(C)C)C3)c(C(F)(F)F)c2)cc1Nc1nccc(-c2cncnc2)n1 [bafetinib]
Summary of the method: (§1)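 Thermal stability values are relative to control samples and come from duplicates. They are expressed as log2 fold changes. For measurement, K562 cells (2×10^6 cells/mL) received 10 μM compound for 30 min, and aliquots were heated for 3 min over 48°C-58°C, pooled, and extracted at 4°C in PBS with 0.5% NP-40. Soluble protein, the supernatant after 21,000xg for 90 min, was quantified by TMTpro 16plex LC-MS/MS with equalised channel sums.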

[1] = compound: Cn1cc(-c2ccc3c(c2)CCN3C(=O)Cc2cccc(C(F)(F)F)c2)c2c(N)ncnc21
Summary of the method: as §1

[2] = compound: Cn1cc(-c2ccc3nnc(C(F)(F)c4ccc5ncccc5c4)n3n2)cn1
Summary of the method: as §1

tipifarnib = compound: Cn1cncc1[C@@](N)(c1ccc(Cl)cc1)c1ccc2c(c1)c(-c1cccc(Cl)c1)cc(=O)n2C [tipifarnib]
Summary of the method: as §1

mubritinib = compound: FC(F)(F)c1ccc(/C=C/c2nc(COc3ccc(CCCCn4ccnn4)cc3)co2)cc1 [mubritinib]
Summary of the method: as §1

dasatinib = compound: Cc1nc(Nc2ncc(C(=O)Nc3c(C)cccc3Cl)s2)cc(N2CCN(CCO)CC2)n1 [dasatinib]
Summary of the method: as §1

nilotinib = compound: Cc1cn(-c2cc(NC(=O)c3ccc(C)c(Nc4nccc(-c5cccnc5)n4)c3)cc(C(F)(F)F)c2)cn1 [nilotinib]
Summary of the method: as §1

[3] = compound: Cc1nc(Nc2n[nH]c3c2CN(C(=O)N[C@H](CN(C)C)c2ccccc2)C3(C)C)c2sccc2n1
Summary of the method: as §1

[4] = compound: Cc1ncc(-c2ccnc(Nc3ccc(S(C)(=O)=O)cc3)n2)n1C(C)C
Summary of the method: as §1

[5] = compound: Cc1cccc(CC(=O)N2CCc3c2ccc(-c2cn(C)c4ncnc(N)c24)c3F)n1
Summary of the method: as §1

Chain of UniProt P53370 (P53370 whole entry, looked up): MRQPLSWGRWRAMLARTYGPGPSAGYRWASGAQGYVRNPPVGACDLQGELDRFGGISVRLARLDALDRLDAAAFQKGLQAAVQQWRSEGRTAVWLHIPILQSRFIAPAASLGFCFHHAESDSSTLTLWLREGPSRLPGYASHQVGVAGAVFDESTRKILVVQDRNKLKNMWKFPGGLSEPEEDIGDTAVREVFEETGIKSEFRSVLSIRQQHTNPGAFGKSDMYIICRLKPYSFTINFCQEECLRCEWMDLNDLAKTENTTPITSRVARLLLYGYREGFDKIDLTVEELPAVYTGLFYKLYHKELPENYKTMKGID
Chain of UniProt Q8WZ82 (Q8WZ82 whole entry, looked up): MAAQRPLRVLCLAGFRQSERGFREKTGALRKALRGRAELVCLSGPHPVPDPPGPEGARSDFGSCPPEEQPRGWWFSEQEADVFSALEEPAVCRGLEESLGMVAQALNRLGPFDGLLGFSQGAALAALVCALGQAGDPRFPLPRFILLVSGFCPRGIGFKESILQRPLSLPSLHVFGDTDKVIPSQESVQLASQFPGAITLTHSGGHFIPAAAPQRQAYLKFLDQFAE
Chain of UniProt O75052 (O75052 whole entry, looked up): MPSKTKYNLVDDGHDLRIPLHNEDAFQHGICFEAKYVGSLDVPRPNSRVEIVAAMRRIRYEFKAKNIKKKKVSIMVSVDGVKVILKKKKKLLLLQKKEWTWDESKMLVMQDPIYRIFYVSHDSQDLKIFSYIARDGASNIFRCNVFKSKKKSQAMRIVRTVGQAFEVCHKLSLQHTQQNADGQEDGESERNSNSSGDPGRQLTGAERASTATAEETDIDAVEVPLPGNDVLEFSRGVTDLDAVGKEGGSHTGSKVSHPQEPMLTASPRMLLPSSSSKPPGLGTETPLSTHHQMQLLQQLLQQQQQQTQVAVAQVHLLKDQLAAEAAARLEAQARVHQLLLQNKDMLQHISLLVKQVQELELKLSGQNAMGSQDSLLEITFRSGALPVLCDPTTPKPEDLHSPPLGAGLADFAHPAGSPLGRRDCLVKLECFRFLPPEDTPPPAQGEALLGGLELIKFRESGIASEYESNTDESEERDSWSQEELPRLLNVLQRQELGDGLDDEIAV
Chain of UniProt Q8WUY8 (Q8WUY8 whole entry, looked up): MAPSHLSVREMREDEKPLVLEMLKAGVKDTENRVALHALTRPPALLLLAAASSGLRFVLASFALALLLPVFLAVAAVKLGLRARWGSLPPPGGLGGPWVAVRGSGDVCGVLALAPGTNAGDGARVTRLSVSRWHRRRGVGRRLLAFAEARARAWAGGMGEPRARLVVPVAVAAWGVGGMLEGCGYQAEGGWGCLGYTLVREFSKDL
Chain of UniProt Q9Y6X9 (Q9Y6X9 whole entry, looked up): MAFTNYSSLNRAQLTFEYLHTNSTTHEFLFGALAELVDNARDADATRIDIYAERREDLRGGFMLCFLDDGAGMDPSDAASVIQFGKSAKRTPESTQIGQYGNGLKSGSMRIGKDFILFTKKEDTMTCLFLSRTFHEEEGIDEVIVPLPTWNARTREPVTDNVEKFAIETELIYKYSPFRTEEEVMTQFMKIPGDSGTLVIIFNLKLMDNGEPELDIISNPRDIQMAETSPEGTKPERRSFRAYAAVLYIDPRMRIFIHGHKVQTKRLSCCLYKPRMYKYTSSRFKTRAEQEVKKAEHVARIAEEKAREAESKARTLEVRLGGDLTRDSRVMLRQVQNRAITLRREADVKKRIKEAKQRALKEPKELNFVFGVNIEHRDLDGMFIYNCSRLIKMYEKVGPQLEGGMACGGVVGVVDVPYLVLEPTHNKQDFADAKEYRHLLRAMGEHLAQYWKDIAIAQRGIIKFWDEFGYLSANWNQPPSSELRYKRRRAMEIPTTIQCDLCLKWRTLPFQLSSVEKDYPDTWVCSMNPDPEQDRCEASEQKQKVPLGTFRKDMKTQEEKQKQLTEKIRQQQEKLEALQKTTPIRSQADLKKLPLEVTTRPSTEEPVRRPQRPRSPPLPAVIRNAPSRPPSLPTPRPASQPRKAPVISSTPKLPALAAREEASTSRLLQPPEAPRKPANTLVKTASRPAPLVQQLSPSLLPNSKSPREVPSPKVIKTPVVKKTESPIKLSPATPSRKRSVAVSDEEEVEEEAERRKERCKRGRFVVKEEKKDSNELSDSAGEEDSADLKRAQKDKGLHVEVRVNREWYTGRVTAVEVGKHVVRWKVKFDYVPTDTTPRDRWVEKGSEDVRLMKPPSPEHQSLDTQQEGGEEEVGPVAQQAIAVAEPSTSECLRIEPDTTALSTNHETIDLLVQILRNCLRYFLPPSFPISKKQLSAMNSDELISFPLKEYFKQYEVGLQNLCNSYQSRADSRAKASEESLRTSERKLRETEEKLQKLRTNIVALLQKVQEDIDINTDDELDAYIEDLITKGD
Chain of UniProt B2RBV5 (B2RBV5 whole entry, looked up): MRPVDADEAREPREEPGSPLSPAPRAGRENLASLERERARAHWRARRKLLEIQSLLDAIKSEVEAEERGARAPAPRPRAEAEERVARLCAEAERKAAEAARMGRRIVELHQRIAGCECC
Chain of UniProt Q9H4L5 (Q9H4L5 whole entry, looked up): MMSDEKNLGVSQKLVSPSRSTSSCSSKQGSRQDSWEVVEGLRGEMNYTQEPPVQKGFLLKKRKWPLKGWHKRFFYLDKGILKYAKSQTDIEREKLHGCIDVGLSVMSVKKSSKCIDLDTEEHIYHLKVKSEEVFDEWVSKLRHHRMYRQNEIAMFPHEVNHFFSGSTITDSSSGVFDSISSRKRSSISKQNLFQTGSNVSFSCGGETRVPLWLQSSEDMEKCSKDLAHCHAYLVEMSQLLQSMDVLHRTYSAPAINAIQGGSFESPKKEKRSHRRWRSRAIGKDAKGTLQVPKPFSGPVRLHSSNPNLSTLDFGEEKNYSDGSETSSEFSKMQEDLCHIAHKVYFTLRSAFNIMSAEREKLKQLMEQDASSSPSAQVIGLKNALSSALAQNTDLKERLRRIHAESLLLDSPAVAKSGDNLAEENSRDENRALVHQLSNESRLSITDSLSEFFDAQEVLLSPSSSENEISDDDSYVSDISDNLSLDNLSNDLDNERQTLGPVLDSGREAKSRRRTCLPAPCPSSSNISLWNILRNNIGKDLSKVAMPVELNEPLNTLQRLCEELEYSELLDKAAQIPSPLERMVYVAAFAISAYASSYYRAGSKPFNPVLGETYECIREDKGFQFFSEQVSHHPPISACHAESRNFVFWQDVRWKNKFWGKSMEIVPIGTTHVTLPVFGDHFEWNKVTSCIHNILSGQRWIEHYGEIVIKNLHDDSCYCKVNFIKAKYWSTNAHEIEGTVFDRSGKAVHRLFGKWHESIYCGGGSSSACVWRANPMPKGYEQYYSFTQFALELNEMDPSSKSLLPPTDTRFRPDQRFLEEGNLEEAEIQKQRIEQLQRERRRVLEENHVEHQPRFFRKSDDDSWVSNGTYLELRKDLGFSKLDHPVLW
Chain of UniProt Q4G0T1 (Q4G0T1 whole entry, looked up): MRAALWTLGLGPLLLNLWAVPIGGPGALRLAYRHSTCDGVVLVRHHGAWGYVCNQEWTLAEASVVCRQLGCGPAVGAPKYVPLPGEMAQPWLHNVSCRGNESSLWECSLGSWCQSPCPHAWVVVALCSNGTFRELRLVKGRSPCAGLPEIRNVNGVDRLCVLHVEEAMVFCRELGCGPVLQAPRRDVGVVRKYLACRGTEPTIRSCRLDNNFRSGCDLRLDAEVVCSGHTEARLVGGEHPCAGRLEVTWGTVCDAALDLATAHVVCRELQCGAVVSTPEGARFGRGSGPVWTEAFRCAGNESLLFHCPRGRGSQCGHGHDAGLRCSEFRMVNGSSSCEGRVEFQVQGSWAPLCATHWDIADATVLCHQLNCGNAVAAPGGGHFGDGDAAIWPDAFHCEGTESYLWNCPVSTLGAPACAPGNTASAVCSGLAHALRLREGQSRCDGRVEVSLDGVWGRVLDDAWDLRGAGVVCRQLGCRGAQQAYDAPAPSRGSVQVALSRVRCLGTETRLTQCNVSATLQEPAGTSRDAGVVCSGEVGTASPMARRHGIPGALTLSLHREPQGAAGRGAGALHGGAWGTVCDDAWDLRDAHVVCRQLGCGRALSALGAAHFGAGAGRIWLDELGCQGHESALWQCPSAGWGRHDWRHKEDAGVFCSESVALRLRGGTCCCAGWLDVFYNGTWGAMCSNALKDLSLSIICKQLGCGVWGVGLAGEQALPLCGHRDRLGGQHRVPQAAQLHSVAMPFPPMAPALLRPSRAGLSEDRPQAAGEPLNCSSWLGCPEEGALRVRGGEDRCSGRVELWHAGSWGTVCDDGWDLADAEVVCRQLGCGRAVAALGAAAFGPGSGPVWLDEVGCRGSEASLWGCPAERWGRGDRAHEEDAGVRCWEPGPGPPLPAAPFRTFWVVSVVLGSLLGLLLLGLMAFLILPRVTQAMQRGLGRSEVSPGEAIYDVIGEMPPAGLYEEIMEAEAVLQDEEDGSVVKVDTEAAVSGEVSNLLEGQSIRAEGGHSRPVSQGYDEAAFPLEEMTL
Chain of UniProt Q9Y5B8 (Q9Y5B8 whole entry, looked up): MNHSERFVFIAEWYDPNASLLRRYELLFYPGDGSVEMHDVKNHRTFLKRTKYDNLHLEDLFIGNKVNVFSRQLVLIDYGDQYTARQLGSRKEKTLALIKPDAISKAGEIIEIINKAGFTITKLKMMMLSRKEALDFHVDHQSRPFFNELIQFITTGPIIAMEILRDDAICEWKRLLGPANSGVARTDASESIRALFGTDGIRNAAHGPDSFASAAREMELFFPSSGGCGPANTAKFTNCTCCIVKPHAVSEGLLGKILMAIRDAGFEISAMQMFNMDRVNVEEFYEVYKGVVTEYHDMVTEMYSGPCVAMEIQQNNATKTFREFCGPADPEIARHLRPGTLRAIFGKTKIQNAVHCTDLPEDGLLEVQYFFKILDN
Chain of UniProt P84157 (P84157 whole entry, looked up): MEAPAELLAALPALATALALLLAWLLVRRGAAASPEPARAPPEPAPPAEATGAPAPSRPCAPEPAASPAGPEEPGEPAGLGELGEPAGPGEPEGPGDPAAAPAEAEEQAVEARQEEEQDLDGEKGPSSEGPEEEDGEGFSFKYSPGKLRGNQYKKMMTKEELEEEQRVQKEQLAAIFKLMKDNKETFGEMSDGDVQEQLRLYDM

Row | Target | log2 fold change (bafetinib) | log2 fold change [1] | log2 fold change [2] | log2 fold change (tipifarnib) | log2 fold change (mubritinib) | log2 fold change (dasatinib) | log2 fold change (nilotinib) | log2 fold change [3] | log2 fold change [4] | log2 fold change [5]
1 | NOS1AP (UniProt O75052) | -0.052 | 0.067 | -0.179 | -0.037 | 0.165 | – | – | – | – | –
2 | PAFAH2 (UniProt Q99487) | -0.083 | 0.079 | 0.029 | 0.611 (active) | – | -0.146 | – | – | – | –
3 | OAF (UniProt Q86UD1) | – | – | 0.199 | – | -0.104 | – | – | – | – | –
4 | NA isoform 3 (UniProt Q4G0T1) | -0.198 | -0.065 | 0.059 | -0.066 | -0.066 | -0.093 | -0.021 | -0.009 | 0.01 | –
5 | NAT14 (UniProt Q8WUY8) | -0.071 | -0.06 | -0.209 | 0.054 | 0.118 | -0.066 | 0.003 | -0.052 | 0 | –
6 | MLH1 (UniProt P40692) | -0.063 | 0.005 | – | 0.047 | -0.073 | -0.212 | – | – | – | 0.035
7 | MXRA7 isoform 3 (UniProt P84157) | – | – | -0.078 | 0.011 | – | – | – | – | – | –
8 | NA (UniProt B2RBV5) | -0.005 | – | – | 0.075 | 0.04 | – | -0.433 | 0.828 (active) | -0.195 | -0.084
9 | NUDT6 (UniProt P53370) | – | 0.426 | 0.05 | -0.022 | -0.049 | -0.005 | -0.1 | 0.083 | 0.08 | –
10 | OVCA2 (UniProt Q8WZ82) | 0.171 | – | -0.003 | -0.059 | -0.231 | – | 0.026 | -0.326 | -0.163 | 0.039
11 | MRPS21 (UniProt P82921) | 0.382 | 0.036 | 0.017 | -0.028 | 0.277 | -0.284 | -0.347 | 0.137 | -0.002 | –
12 | OSBPL3 (UniProt Q9H4L5) | – | -0.081 | -0.173 | -0.17 | – | 0.447 | 0.316 | 0.114 | -0.213 | –
13 | NME7 (UniProt Q9Y5B8) | -0.14 | -0.044 | 0.009 | -0.001 | -0.279 | -0.245 | – | – | – | 0.071
14 | MYH16 (UniProt Q9H6N6) | 0.482 | 0.068 | – | -0.248 | -0.025 | – | 0.061 | 0.062 | 0.088 | 0.303
15 | MORC2 (UniProt Q9Y6X9) | -0.036 | – | – | 0.018 | 0.126 | – | – | – | – | –
16 | NA (UniProt J3KR12) | 0.338 | – | -0.112 | – | 0.16 | – | 0.208 | -0.221 | -0.196 | –
